Records with an inconclusive call do not appear. Active and inactive are the calls of the source.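 How the source made its calls, unless noted: active means percent response above 42, roughly 3 SD of non-fluorescent test compounds; inactive means the rest.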
Legend:
[1] = yeast TOR pathway RPL19A-GFP modulators, primary screen, cell-based, S. cerevisiae, multiplex flow cytometry (AID 1862; in the data active means percent of DMSO control GFP below about 86%;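 further: lower values mimic rapamycin by blocking the RPL19A rise seen in DMSO cells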); settings: S. cerevisiae RPL19A-GFP strain, flow cytometry fluorescence, 3 h; at 10 µM; stronger effect = lower value
[2] = modulators of MEP2-GFP levels in yeast, primary screen, S. cerevisiae, multiplex flow cytometry (AID 1867;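 active means GFP response, as percent of the DMSO control, above the screen-wide mean plus 3 SD, about 139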;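 further: median GFP channel fluorescence of barcode-gated MEP2-GFP cells measured by flow cytometry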); settings: S. cerevisiae MEP2-GFP strain, 3 h, at 10 µM, stronger effect = higher value, 100% means same as DMSO wells
[3] = modulators of CIT2-GFP expression in yeast, primary screen, S. cerevisiae, GFP fusion, multiplex flow cytometry (AID 1870;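 active means percent response above a set limit, the screen-wide mean plus 3 SD, cut at about 130% in these data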;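 further: barcoded CIT2-GFP strain pooled with four other GFP strains with rapamycin as positive control; median GFP fluorescence per well over plate mean of DMSO wells so 100% = DMSO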); settings: 3 h, at 10 µM, stronger effect = higher value
[4] = modulators of LAP4-GFP expression in yeast, primary screen, S. cerevisiae, multiplex flow cytometry (AID 1873;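 active means GFP signal, as percent of the solvent control, above the screen mean plus 3 SD, about 149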); settings: 3 h, at 10 µM, stronger effect = higher value
[5] = modulators of AGP1-GFP expression in yeast TOR pathway, primary screen, cell-based, multiplex flow cytometry, S. cerevisiae (AID 1887;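 active means GFP signal above the screen-wide mean plus 3 SD, that is over about 124.5% of the solvent control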;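 further: AGP1-GFP fusion strain of S. cerevisiae within a five-strain barcoded multiplex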); settings: 3 h, at 10 µM, stronger effect = higher value
[6] = RPL19A-GFP modulators, yeast TOR pathway, confirmation, cell-based, S. cerevisiae, flow cytometry, cherry picks, mother/daughter gates (AID 2270;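 active means GFP response below 50% of the DMSO control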); settings: S. cerevisiae RPL19A-GFP strain, 3 h, at 10 µM, stronger effect = lower value, 100 = same GFP as DMSO wells
[7] = LAP4-GFP expression modulators in yeast, confirmation, cell-based, cherry picks, flow cytometry, mother/daughter gates (AID 2271;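 active means GFP response above 150% of the DMSO control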;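 further: ratio of sample to DMSO plate mean so 100% equals DMSO level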); settings: S. cerevisiae LAP4-GFP strain, 3 h, at 10 µM, stronger effect = higher value, 100 means same as DMSO control
[8] = modulators of MEP2-GFP levels in yeast, confirmation, S. cerevisiae, flow cytometry GFP, cherry picks (AID 2272;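 active means GFP response above 150% of the DMSO control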;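 further: ratio of well signal to plate DMSO mean so 100% equals DMSO level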); settings: S. cerevisiae MEP2-GFP strain, 3 h, at 10 µM, stronger effect = higher value
[9] = modulators of CIT2-GFP expression in yeast, confirmation, S. cerevisiae, GFP fusion, cherry picks, mother/daughter gates (AID 2274;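 active means GFP response above 150% of the DMSO level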); settings: S. cerevisiae CIT2-GFP strain, flow cytometry, 3 h, at 10 µM, stronger effect = higher value
[10] = inhibitors of CD8+ T cell-vesicle binding, pilot screen, LFA-1/ICAM-1 modulator project, MLPCN validation set, flow cytometry (AID 2523;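 active means response below a set limit, under 55% cells CD8-positive and vesicle-bound, and CD8 cells' 90th-percentile brightness under 279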;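 on vesicle binding response: mean PE anti-B7-1 fluorescence of CD8+ cells relative to row control; 100% = QL9-loaded vesicles with DMSO vehicle in the same plate row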); settings: 2C mouse CD8+ T cells, at 7 µM, stronger effect = lower value; double positive events: measured here: CD8+/vesicle+ event percentage
[11] = target: Integrin beta-1 (Homo sapiens) + Integrin alpha-4 (Homo sapiens) (UniProt P13612+P05556); assay: inhibition of HUTS-21 binding to VLA-4, pilot screen, VLA-4 allosteric modulator project, U937 cells, HUTS-21 mAb, flow cytometry, validation set (AID 2674;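 active means inhibition above 50%, about 3 SD of the validation set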;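 further: antibody binding induced by the VLA-4 ligand LDV present at three times its Kd; 0% = LDV ligand with antibody and no compound and 100% = antibody without LDV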); settings: HUTS-21 LIBS mAb binding, at 6.7 µM, stronger effect = higher value, binding induced by LDV ligand
[12] = superoxide lowering in aged yeast cells, pilot screen, validation compound set (AID 2706;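 active means superoxide response below 65% of plate, a cut near 3 SD across the whole screen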;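 further: yeast exposed to compound for one week at 30 degrees C before staining; 100% = mean of all compound wells on the same plate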); settings: S. cerevisiae aging, superoxide DHE fluorescence; at 10 µM; stronger effect = lower value
[13] = target: Beta-adrenergic receptor kinase 1 (Homo sapiens) (UniProt P25098); assay: GRK2 binders displacing RNA aptamer, biochemical, validation, human GRK2, bead flow cytometry (AID 488806;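 active means aptamer binding inhibition above 30%, about 3 SD of noise from non-fluorescent compounds; inactive means inhibition at or below 30%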); settings: bead-bound GRK2, FAM-aptamer displacement, at 10 µM, stronger effect = higher value
[14] = target: Beta-2 adrenergic receptor (Homo sapiens) (UniProt P07550); assay: beta2AR agonists driving receptor internalization, pilot screen, cell-based, FAP fluorogen, flow cytometry, validation set (AID 504459); settings: Am2.2-beta2AR cells, FAP surface receptor flow cytometry; at 10 µM; stronger effect = higher value;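 further: agonist-driven loss of surface beta2AR via internalization measured by FAP dye flow cytometry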
[15] = target: AP-2 complex subunit beta (Homo sapiens) (UniProt P63010); assay: inhibitors of arrestin peptide binding to AP2, pilot screen, biochemical, validation set, GST-AP2 beads, flow cytometry (AID 504541;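 active means inhibition above 54%, about 3 SD of non-fluorescent compounds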;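 further: AP2 carries R879A mutation and is captured from E. coli lysate; bead-bound FITC arrestin peptide fluorescence measuring arrestin peptide binding to AP2; 0% = DMSO wells and 100% = excess unlabeled arrestin peptide control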); settings: FITC arrestin peptide, at 10 µM, stronger effect = higher value, AP2 beta2 appendage fragment, R879A mutant
[16] = yeast V-ATPase proton transport modulators, S. cerevisiae, pHLuorin, HTS validation (AID 504600; in the data active means response above about 15%;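 further: plate controls were DMSO for no effect and reference compound for full effect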); settings: S. cerevisiae pHLuorin cytosolic pH, at 10 µM, stronger effect = higher value
[17] = system: anti-desmoglein-3 scFv antibody binding to human DSG3; assay: inhibitors of anti-DSG3 scFv binding to DSG3, pilot screen, biochemical, validation compound set, bead-based, flow cytometry (AID 588368;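 active means binding below the plate cutoff, the plate median minus 3 SD, with a reading above zero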;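 further: signal is the median channel fluorescence of bead-bound GFP antibody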); settings: Protein G beads, DSG3-Fc, scFv-GFP binding, at 10 µM, stronger effect = lower value
[18] = inhibitors of fungal efflux pumps CDR1, CDR2, MDR1, pilot screen, validation compound set, multiplex, phenotypic (AID 588506;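 active means efflux inhibition above 0.42, the validation set average plus 4 SD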;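 further: Nile Red retained in cells so higher fluorescence means more efflux inhibition; 0 = negative control wells and 1 = enniatin B 25 µM full block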); settings: S. cerevisiae pump-expressing triplex, Nile Red efflux flow cytometry; at 10 µM; stronger effect = higher value; the pumps come from Candida albicans
[19] = target: ATP-binding cassette sub-family B member 6 (Homo sapiens) (UniProt Q9NP58); assay: ABCB6 transporter inhibitors, pilot screen, K562-ABCB6 cells, flow cytometry, validation set (AID 588550;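 active means inhibition above the screen-wide mean plus 3 SD, about 51%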;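 further: 0% = DMSO wells and 100% = benzethonium chloride 70 µM positive control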); settings: K562-ABCB6 porphyrin accumulation, 1 h, at 10 µM, stronger effect = higher value
[20] = promoters of myeloid differentiation in arrested cells, primary screen, cell-based, GFP/MAC1 double positive, flow cytometry, validation set (AID 588685;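 active means differentiation response of at least 50%, scaled between solvent and reference control, from cells with both markers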;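 further: compound exposure lasts four days before antibody staining and flow analysis; 0% = DMSO wells and 100% = 5 µM fulvestrant positive control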); settings: ER-HoxA9 marrow cells, stronger effect = higher value, normalized: vehicle 0, fulvestrant 100
[21] = measured here: daughter cell gate
[22] = measured here: mother cell gate
[23] = measured here: daughter cell gate response
[24] = measured here: mother cell gate response

Sequence of ATP-binding cassette sub-family B member 6 (Homo sapiens) (Q9NP58 whole entry, looked up): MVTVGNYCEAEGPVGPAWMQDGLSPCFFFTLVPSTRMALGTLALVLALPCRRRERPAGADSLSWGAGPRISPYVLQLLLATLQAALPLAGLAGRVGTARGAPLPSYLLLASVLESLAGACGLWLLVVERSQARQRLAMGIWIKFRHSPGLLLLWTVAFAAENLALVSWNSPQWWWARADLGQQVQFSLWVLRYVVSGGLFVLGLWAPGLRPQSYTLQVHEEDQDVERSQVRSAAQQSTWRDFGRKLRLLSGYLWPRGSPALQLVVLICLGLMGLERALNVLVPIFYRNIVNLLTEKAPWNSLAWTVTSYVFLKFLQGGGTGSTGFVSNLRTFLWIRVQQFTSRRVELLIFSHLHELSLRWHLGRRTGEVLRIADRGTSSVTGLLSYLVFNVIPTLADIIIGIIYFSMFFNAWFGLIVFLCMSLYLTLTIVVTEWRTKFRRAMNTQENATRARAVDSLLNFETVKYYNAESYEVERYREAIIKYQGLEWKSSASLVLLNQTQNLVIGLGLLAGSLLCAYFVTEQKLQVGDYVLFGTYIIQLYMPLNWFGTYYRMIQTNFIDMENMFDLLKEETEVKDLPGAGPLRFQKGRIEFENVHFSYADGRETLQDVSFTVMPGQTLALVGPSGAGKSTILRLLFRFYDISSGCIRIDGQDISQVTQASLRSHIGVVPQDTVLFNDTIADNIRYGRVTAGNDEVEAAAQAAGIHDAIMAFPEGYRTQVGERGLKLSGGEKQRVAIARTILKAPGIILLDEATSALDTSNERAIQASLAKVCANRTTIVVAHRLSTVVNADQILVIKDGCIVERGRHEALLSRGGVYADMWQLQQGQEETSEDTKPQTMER
Sequence of Integrin beta-1 (Homo sapiens) + Integrin alpha-4 (Homo sapiens) (P05556 whole entry, looked up): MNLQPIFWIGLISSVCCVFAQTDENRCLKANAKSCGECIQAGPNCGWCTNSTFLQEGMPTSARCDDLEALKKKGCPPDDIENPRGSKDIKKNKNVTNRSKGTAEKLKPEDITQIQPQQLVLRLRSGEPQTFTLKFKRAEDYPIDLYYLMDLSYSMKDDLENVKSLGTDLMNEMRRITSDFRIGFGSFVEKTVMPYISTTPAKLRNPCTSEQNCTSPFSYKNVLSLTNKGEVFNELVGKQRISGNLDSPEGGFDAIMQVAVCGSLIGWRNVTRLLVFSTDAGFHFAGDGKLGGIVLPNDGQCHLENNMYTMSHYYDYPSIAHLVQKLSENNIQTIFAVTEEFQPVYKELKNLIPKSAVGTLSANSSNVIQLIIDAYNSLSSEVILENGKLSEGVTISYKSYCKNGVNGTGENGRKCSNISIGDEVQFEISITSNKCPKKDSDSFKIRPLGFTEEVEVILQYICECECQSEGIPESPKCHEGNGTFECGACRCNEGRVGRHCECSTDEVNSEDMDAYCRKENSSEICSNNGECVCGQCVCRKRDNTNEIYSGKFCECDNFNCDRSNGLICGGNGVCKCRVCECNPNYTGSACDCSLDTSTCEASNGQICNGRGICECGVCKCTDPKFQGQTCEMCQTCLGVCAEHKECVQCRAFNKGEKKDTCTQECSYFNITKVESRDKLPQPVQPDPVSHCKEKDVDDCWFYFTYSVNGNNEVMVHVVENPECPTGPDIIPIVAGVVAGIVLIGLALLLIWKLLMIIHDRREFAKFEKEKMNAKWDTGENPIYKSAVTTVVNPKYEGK
Sequence of Integrin beta-1 (Homo sapiens) + Integrin alpha-4 (Homo sapiens) (P13612 whole entry, looked up): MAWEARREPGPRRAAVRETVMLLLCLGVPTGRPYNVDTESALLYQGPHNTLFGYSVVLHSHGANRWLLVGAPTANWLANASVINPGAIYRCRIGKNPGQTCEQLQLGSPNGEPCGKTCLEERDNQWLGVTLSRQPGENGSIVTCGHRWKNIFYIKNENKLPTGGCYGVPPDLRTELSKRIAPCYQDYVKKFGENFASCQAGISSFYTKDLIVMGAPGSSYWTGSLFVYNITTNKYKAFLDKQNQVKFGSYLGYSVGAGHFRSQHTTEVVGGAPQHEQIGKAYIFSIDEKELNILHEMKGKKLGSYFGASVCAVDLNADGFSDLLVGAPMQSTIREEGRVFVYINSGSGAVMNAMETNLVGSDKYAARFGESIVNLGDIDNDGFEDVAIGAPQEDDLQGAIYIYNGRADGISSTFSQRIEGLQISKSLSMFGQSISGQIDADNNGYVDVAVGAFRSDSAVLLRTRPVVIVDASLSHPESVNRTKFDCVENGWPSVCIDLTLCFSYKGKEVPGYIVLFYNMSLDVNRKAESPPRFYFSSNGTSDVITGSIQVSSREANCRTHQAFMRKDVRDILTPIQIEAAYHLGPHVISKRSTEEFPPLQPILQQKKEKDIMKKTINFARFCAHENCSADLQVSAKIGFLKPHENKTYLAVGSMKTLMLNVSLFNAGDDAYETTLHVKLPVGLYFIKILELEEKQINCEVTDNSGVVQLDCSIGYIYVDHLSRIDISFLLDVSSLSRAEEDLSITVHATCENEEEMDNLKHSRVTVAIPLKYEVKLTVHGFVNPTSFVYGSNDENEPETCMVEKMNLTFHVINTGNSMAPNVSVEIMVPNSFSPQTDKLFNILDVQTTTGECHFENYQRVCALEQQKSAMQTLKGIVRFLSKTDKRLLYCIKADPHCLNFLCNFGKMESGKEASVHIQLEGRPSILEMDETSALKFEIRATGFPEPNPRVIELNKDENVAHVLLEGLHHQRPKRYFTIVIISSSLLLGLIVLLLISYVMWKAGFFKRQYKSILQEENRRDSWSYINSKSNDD
Sequence of Beta-2 adrenergic receptor (Homo sapiens) (P07550 whole entry, looked up): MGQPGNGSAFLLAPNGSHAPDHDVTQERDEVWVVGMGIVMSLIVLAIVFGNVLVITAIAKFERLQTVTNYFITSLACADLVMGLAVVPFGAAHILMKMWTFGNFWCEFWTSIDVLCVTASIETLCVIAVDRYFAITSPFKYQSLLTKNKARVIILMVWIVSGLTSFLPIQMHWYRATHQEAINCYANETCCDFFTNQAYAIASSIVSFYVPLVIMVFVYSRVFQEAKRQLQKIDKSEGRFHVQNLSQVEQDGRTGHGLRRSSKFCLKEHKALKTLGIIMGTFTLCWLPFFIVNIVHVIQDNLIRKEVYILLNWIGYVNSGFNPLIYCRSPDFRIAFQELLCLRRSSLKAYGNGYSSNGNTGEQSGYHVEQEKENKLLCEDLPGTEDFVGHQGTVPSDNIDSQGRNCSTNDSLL
Sequence of AP-2 complex subunit beta (Homo sapiens) (P63010 whole entry, looked up, the tested form may be a part, one chain of several): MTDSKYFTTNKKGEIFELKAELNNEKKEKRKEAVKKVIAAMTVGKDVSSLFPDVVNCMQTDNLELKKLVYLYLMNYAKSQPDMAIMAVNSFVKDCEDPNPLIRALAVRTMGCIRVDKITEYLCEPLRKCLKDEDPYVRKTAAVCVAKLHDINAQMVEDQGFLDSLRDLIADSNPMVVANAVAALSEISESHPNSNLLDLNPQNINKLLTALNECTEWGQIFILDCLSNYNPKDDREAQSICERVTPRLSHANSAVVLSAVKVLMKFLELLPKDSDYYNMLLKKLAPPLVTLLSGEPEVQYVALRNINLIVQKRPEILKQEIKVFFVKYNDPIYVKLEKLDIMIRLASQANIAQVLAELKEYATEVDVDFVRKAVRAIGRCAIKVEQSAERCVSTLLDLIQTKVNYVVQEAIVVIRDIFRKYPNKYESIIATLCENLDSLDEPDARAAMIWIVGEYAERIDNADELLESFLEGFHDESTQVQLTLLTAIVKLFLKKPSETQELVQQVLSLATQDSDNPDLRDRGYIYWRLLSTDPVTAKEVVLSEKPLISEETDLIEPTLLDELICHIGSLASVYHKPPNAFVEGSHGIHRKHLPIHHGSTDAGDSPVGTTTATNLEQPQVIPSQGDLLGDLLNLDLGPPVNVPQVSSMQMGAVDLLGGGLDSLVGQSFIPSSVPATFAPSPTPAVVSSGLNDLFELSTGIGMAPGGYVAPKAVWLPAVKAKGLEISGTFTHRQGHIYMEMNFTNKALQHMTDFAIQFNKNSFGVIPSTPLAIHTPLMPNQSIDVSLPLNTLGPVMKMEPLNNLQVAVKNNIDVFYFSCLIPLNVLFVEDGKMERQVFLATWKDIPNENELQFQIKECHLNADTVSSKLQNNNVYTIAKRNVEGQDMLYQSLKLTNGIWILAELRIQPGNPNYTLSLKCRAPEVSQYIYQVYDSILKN
Sequence of Beta-adrenergic receptor kinase 1 (Homo sapiens) (P25098 whole entry, looked up): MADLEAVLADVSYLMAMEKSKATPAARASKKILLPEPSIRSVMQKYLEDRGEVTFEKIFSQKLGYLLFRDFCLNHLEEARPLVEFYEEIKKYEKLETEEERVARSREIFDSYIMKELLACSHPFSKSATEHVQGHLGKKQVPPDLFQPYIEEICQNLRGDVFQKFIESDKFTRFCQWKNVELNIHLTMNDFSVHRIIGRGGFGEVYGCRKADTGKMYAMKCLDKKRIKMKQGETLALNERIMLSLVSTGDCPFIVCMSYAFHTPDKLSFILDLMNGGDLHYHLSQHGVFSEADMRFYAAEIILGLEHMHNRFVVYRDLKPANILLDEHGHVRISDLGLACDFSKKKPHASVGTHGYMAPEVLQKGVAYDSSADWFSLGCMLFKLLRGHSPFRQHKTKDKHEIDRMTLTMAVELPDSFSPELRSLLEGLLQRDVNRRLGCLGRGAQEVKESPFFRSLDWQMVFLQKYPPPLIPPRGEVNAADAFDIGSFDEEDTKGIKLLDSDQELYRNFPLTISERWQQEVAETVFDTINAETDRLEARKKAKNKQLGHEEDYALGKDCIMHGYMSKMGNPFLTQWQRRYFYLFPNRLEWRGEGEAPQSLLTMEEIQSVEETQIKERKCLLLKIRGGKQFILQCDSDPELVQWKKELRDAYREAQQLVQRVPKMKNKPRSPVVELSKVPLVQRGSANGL

With `c1ccc2c(c1)CCOC2CNCCCN1CCCCC1` (stereo not drawn) as the compound, how does the percent of DMSO control GFP [1] read?
Its percent of DMSO control GFP is 92% (inactive).

What about the GFP response vs DMSO [2] of the same compound?
The GFP response vs DMSO was 142% (active).

What about the percent response of DMSO control [3] of the same compound?
The percent response of DMSO control was 126% (active).

And the GFP response vs DMSO [4]?
The GFP response vs DMSO was 98% (inactive).

And the GFP response, % of DMSO [5]?
The GFP response, % of DMSO was 113% (inactive).

What about the GFP response vs DMSO [6] of the same compound?
Its GFP response vs DMSO is 101% (inactive).

And the GFP response vs DMSO [6, 21]?
The GFP response vs DMSO was 101%.

And the GFP response vs DMSO [6, 22]?
The GFP response vs DMSO was 102%.

What about the GFP response relative to DMSO [7] of the same compound?
The GFP response relative to DMSO was 92.6% (inactive).

And the GFP response relative to DMSO [7, 23]?
The GFP response relative to DMSO was 97.2%.

What about the GFP response relative to DMSO [7, 24] of the same compound?
The GFP response relative to DMSO was 94.2%.

What about the GFP response vs DMSO [8] of the same compound?
Its GFP response vs DMSO is 100% (inactive).

And the GFP response, % of DMSO [9]?
Its GFP response, % of DMSO is 108% (inactive).

And the GFP response, % of DMSO [9, 21]?
The GFP response, % of DMSO was 105%.

What about the GFP response, % of DMSO [9, 22] of the same compound?
The GFP response, % of DMSO was 113%.

What about the double positive events [10] of the same compound?
The double positive events was 52.2%.

What about the vesicle binding response [10] of the same compound?
The vesicle binding response was 279% (inactive).

What about the inhibition [11] of the same compound?
Its inhibition is 14.2% (inactive).

And the superoxide response (% of plate) [12]?
Its superoxide response (% of plate) is 110% (inactive).

And the aptamer binding inhibition [13]?
The aptamer binding inhibition was -3% (inactive).

And the response [14]?
Its response is 0.72% (inactive).

What about the inhibition [15] of the same compound?
Its inhibition is -5.37% (inactive).

And the response [16]?
Its response is -6.48% (inactive).

And the binding (% of control) [17]?
Its binding (% of control) is 105% (inactive).

What about the efflux inhibition (fraction of control) [18] of the same compound?
The efflux inhibition (fraction of control) was 0.01 (inactive).

What about the inhibition [19] of the same compound?
The inhibition was -2% (inactive).

What about the differentiation response [20] of the same compound?
The differentiation response was -3.28% (inactive).

With `CC(=O)O[C@]1(C(C)=O)CC[C@H]2[C@@H]3C[C@H](C)C4=CC(=O)CC[C@]4(C)[C@H]3CC[C@@]21C` as the compound, how does the percent of DMSO control GFP [1] read?
Its percent of DMSO control GFP is 98.4% (inactive).

And the GFP response vs DMSO [2]?
The GFP response vs DMSO was 106% (inactive).

And the percent response of DMSO control [3]?
The percent response of DMSO control was 90.8% (inactive).

And the GFP response vs DMSO [4]?
Its GFP response vs DMSO is 84.8% (inactive).

What about the GFP response, % of DMSO [5] of the same compound?
Its GFP response, % of DMSO is 95.7% (inactive).

And the GFP response vs DMSO [6]?
Its GFP response vs DMSO is 94.3% (inactive).

What about the GFP response vs DMSO [6, 21] of the same compound?
Its GFP response vs DMSO is 95.7%.

What about the GFP response vs DMSO [6, 22] of the same compound?
Its GFP response vs DMSO is 97.2%.

What about the GFP response relative to DMSO [7] of the same compound?
The GFP response relative to DMSO was 98.8% (inactive).

And the GFP response relative to DMSO [7, 23]?
The GFP response relative to DMSO was 97.9%.

What about the GFP response relative to DMSO [7, 24] of the same compound?
Its GFP response relative to DMSO is 98.5%.

What about the GFP response vs DMSO [8] of the same compound?
Its GFP response vs DMSO is 93.3% (inactive).

What about the GFP response, % of DMSO [9] of the same compound?
Its GFP response, % of DMSO is 101% (inactive).

And the GFP response, % of DMSO [9, 21]?
The GFP response, % of DMSO was 102%.

What about the GFP response, % of DMSO [9, 22] of the same compound?
Its GFP response, % of DMSO is 101%.

What about the double positive events [10] of the same compound?
The double positive events was 63.9%.

What about the vesicle binding response [10] of the same compound?
Its vesicle binding response is 241% (inactive).

What about the inhibition [11] of the same compound?
Its inhibition is -3.57% (inactive).

And the aptamer binding inhibition [13]?
The aptamer binding inhibition was -1% (inactive).

What about the response [14] of the same compound?
Its response is 3.07% (inactive).

What about the inhibition [15] of the same compound?
The inhibition was -9.79% (inactive).

What about the response [16] of the same compound?
The response was -0.42% (inactive).

And the binding (% of control) [17]?
Its binding (% of control) is 100% (inactive).

And the efflux inhibition (fraction of control) [18]?
Its efflux inhibition (fraction of control) is 0.08 (inactive).

And the inhibition [19]?
Its inhibition is 20% (inactive).

And the differentiation response [20]?
Its differentiation response is 10% (inactive).

Reference: PubChem BioAssay
